Data on six compounds can be found in PubChem BioAssay (NCATS).

Assay [1] has as its target Lysosomal acid glucosylceramidase (Homo sapiens) (UniProt P04062). Description: Glucocerebrosidase-p2 (AID 348; in the data active means potency below about 10 µM; further: potency means the concentration at half of the fitted maximal effect). Conditions: purified GBA, blue fluorogenic substrate, 40 min. In outline:
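Compounds titrated from 0.6 nM upwards against 0.2 nM enzyme in pH 5.9 citric acid/KH2PO4, taurocholate, tween-20; blue fluorogenic substrate 80 uM, 40 min room temperature, stopped and read Ex 365/Em 440 for AC50.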

Assay [2] deals with Cytochrome P450 1A2 (Homo sapiens) (UniProt P05177). Briefly: p450-cyp1a2 (AID 410; calls by dose curve; further: potency means the concentration at half of the fitted maximal effect). The note with it: recombinant CYP1A2, luciferin-ME demethylation, luminescence; series mostly up to 57 µM. The method in brief:
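20nM CYP1A2 with 100uM Luciferin-ME (at Km) in 100mM KPO4; compound preincubated 10 min, NADPH regeneration added, 60 min at room temperature. Luciferin quantified by luminescence after detection reagent; normalized to 57 uM furafylline.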

Assay [3] can be described thus: NFAT Signaling Pathway (AID 444; active means well fitted curve in either direction with a large enough effect, not every such curve was filed as active;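 further: carbachol stimulus at about its EC50 of 1 µM final; on the % scale 0 is the no-effect control and ±100 the full control effect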). The note with it: Jurkat NFAT-bla M1, carbachol, beta-lactamase ratio, 5 h; at 7.69 µM (top of the series) unless noted. The method in brief: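 Jurkat cells with NFAT-driven β-lactamase reporter and co-expressed M1 receptor, stimulated with carbachol (final 1 uM, ~EC50), compound titration, 5 h at 37 °C. CCF4 loaded 1 h at RT; 460/530 nm ratio gave %activity and AC50.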

Assay [4] is described as follows: Stat Signaling Pathway (AID 446; active means well fitted curve in either direction with a large enough effect, not every such curve was filed as active;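 further: ME-180 cervical cancer cells given 40 pM IL-6 alongside compound; SIE-controlled beta-lactamase reporter measured as 460/530 nm FRET emission ratio; on the % scale 0 is the no-effect control and ±100 the full control effect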). Conditions: ME-180 SIE beta-lactamase reporter, IL-6 stimulated, 5 h; at 7.69 µM (top of the series) unless noted. The method in brief:
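ME-180 cells carrying a SIE-driven beta-lactamase reporter are stimulated with 40 pM IL-6 for 5 h at 37C in the presence of compound. The 460/530 nm FRET substrate ratio is read after 2.5 h at RT. Data are normalised to 300 pM IL-6 and to 125 nM JAK inhibitor controls.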

In assay [5] the target is Glucocorticoid receptor (Homo sapiens) (UniProt P04150). Briefly: GR-GFP Redistribution (AID 450;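 active means compounds whose dose series gives a full or clear partial fitted curve of increased nuclear translocation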; further: potency means the concentration at half of the fitted maximal effect). The note with it: U2OS GR-GFP nuclear translocation, laser cytometry, 2 h.
Chain of Glucocorticoid receptor (Homo sapiens) (P04150 whole entry, looked up, the tested form may be a part): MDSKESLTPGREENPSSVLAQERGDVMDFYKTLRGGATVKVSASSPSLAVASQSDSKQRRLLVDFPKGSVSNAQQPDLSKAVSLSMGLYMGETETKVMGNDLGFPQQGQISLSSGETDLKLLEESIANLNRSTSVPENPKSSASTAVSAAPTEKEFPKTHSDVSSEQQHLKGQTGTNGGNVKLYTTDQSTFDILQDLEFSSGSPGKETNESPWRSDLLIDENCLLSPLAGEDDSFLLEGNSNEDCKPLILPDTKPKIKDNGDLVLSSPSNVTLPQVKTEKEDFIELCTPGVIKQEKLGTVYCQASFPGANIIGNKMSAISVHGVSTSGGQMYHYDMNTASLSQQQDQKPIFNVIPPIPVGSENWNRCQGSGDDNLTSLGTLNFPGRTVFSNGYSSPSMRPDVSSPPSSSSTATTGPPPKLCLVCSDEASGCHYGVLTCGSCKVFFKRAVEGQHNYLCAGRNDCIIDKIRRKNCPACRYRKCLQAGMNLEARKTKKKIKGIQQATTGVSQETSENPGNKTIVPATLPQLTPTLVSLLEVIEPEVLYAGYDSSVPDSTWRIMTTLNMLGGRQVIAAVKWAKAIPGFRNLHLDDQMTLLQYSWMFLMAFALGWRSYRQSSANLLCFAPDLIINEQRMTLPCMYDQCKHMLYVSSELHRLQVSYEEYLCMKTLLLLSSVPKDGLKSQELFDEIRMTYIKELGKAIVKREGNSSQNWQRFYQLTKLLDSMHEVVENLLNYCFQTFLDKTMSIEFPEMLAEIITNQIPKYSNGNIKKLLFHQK
Assay [6] has the same target. Description: GR-EFC Redistribution (AID 451; calls by dose curve; further: potency means the concentration at half of the fitted maximal effect). Conditions: CHO-K1 GR-EFC translocation, beta-gal luminescence, 2 h. In outline: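 CHO-K1 cells expressing nuclear EA and GR-ED fragments of b-gal; compounds titrated up to 46 uM final, 2 h at 37 C. GR nuclear translocation read as complemented b-gal luminescence after 1 h RT detection.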
In assay [7] the target is Mitogen-activated protein kinase 10 (Mus musculus) (UniProt Q61831). Description: JNK3 AlphaScreen Assay (AID 530; active means well fitted curve in either direction with a large enough effect, not every such curve was filed as active;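 further: kinase came from lysate of stimulated human HepG2 cells; signal reports phosphorylation of biotinylated GST-cJun 1-79 at Ser73 with 10 µM ATP; on the % scale 0 is the no-effect control and ±100 the full control effect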). The note with it: JNK3 lysate, c-Jun phosphorylation; series mostly up to 57.1 µM. In outline:
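Pre-activated (IL-1β/TNFα) JNK3 in HepG2 lysates phosphorylates biotin-GST-cJun(1-79), 10 uM ATP; anti-phospho-cJun(Ser73) AlphaScreen read at room temperature, pH 7.6 Tris buffer. Compounds pre-incubated 15 min as titrations.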
A general note: Alpha assays give light when donor and acceptor beads are brought close together.

Assay [8] concerns the target 3',5'-cyclic-AMP phosphodiesterase 4B (Homo sapiens) (UniProt Q07343). Description: qHTS Assay for Inhibitors of PDE-IV (AID 607; active means well fitted activation curve with a large enough effect in the main read-out, with a control signal flat, not every such curve was filed as active; further: % of control where 0% means no effect). The note with it: HEK293 ACTOne CNG channel cells, membrane potential fluorescence; series mostly up to 22.9 µM. The method in brief: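 HEK293 ACTOne cells with CNG channel (1000/well), endogenous PDE4; membrane potential dye, compounds up to 22.9 uM final. Fluorescence Ex 535/Em 590; RO 20-1724 (100 uM final) as reference.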
A general note: qHTS replaces the single test concentration by a dilution series.

Assay [9] addresses Cytochrome P450 3A4 (Homo sapiens) (UniProt P08684). Briefly: qHTS Assay for Activators of Cytochrome P450 3A4 (AID 885). Further: nearly all actives have a fitted effect of over 65% in size. Further: potency means the concentration at half of the fitted maximal effect. Conditions: recombinant CYP3A4, Luciferin-PPXE luminescence, 60 min; series mostly up to 57.1 µM. The method in brief: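 Human CYP3A4 (20 nM) with Luciferin-PPXE at 25 uM (its KM) in 200 mM KPO4; 10 min compound preincubation, then NADPH regeneration and 60 min reaction at RT. Luciferin read by luminescence; normalized to 57 uM ketoconazole full inhibition.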

In assay [10] the target is Cytochrome P450 2C19 (Homo sapiens) (UniProt P33261). Description: qHTS Assay for Inhibitors and Substrates of Cytochrome P450 2C19 (AID 899). Further: potency means the concentration at half of the fitted maximal effect; nearly all actives have a fitted effect of over 60% in size. The note with it: recombinant CYP2C19, luciferin-H EGE luminescence; series mostly up to 57.1 µM. In outline: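 Luminescent read-out of luciferin formed from Luciferin-H EGE (10uM, equal to KM). Enzyme 5nM in 50mM KPO4; compound added, 10 min at 37C, then NADPH regenerating system for 60 min at 37C. Full inhibition defined by 57uM ketoconazole.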
Chain of Cytochrome P450 2C19 (Homo sapiens) (P33261 whole entry, looked up): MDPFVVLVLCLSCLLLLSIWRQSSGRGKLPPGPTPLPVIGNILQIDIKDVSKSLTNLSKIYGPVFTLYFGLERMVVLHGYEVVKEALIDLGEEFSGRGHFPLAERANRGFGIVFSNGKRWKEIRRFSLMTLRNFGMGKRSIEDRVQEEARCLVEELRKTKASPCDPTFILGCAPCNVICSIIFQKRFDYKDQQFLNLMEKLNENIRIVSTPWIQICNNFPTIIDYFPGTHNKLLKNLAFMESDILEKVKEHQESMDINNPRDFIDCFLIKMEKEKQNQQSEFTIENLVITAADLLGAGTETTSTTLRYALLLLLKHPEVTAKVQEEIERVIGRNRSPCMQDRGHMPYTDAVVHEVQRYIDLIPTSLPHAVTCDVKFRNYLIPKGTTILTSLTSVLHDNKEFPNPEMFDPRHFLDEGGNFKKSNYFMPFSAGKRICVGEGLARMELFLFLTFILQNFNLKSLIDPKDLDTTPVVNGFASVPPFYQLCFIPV

A short description of assay [11]: Confirmation and Secondary Assay for Modulators of Hemoglobin Beta Chain Splicing at IVS2 654 locus (AID 910).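 Further: HeLa cells stably carrying EGFP split by mutant beta-globin IVS2-654 intron; % of control where 0% means no effect.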 The note with it: HeLa EGFP-654 splicing reporter, GFP fluorescence, 48 h; series mostly up to 38.3 µM. In outline: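 HeLa cells stably expressing EGFP interrupted by β-globin IVS2-654 intron, seeded overnight in Opti-MEM/2% FCS, then treated 2 days at 37 °C. Restored splicing read as total peak GFP intensity per well by laser scanning cytometry (488 nm excitation, 500–520 nm emission); 500 nM antisense PNA as control.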

A short description of assay [12]: Confirmation and Secondary Assay for Modulators of Hemoglobin Beta Chain Splicing at IVS2 705 locus (AID 930).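 Further: HeLa cells stably expressing the EGFP-705 splicing reporter; % of control where 0% means no effect.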 Conditions: HeLa EGFP-705 splicing reporter, GFP fluorescence, 48 h; series mostly up to 38.3 µM. The method in brief: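 Splice-correction reporter: EGFP cDNA split by beta-globin intron 2 bearing the 705 mutation, stably in HeLa. Compound incubation 2 days, 37C; fluorescent objects 5-250 µm summed per well.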

Assay [13] is described as follows: qHTS Assay for Lipid Storage Modulators (AID 1519; calls by dose curve). The note with it: Drosophila S3 cells, BODIPY lipid droplet/cell ratio, laser cytometry, cells loaded with oleic acid; for activity change, negative = inhibition: at 57.5 µM (top of the series). The method in brief:
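Cells seeded at 5,000 per well were treated with compounds over a concentration series and loaded with oleic acid (400 uM, as added). Lipid droplet fluorescence (488 nm excitation, 500-530 nm channel) was read by laser-scanning cytometry and normalized to 20 uM Triacsin C.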

Assay [14] addresses Ubiquitin carboxyl-terminal hydrolase 1 (Homo sapiens) (UniProt O94782). Description: Inhibitors of USP1/UAF1: Pilot qHTS (AID 504865). Further: nearly all actives have a fitted effect of over 35% in size. Further: potency means the concentration at half of the fitted maximal effect. The note with it: purified USP1/UAF1, Ub-rhodamine cleavage fluorescence; series mostly up to 54.9 µM. In outline:
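1nM USP1/UAF1 + cpd, 15 min RT; start w/ Ub-Rho 150nM final; kinetic FL 480/540 nm, 6 reads q60 s. Buffer 50mM HEPES pH 7.8, 0.5mM EDTA, 1mM TCEP, 0.01% Tween-20, 0.1 mg/ml BSA.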

Assay [15] can be described thus: Primary qHTS for small molecule stabilizers of the endoplasmic reticulum resident proteome: Secreted ER Calcium Modulated Protein (SERCaMP) assay (AID 1508630). Further: on the % scale 0 is the no-effect control and ±100 the full control effect. The note with it: SH-SY5Y GLuc-SERCaMP (Gaussia luciferase released on ER calcium loss) secretion, thapsigargin, luminescence; series mostly up to 38.4 µM. The method in brief: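 GLuc-SERCaMP-expressing SH-SY5Y cells, pretreated 16 h with compound, are challenged with thapsigargin to empty ER calcium stores; after 4 h, coelenterazine is added directly to the medium and luminescence is imaged.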

Assay [16] has as its target Cytochrome P450 3A4 (Homo sapiens) (UniProt P08684). Briefly: qHTS Assay for Inhibitors and Substrates of Cytochrome P450 3A4 (AID 884). Further: on the % scale 0 is the no-effect control and ±100 the full control effect; nearly all actives have a fitted effect of over 50% in size. The note with it: recombinant CYP3A4, Luciferin-PPXE luminescence; series mostly up to 57.1 µM. In outline:
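20 nM human CYP3A4 with 25 uM Luciferin-PPXE (at KM) in 200 mM KPO4, preincubated 10 min with compound; NADPH regeneration started a 60 min RT reaction. Luciferin detected by luminescence, normalized to 57 uM ketoconazole as full inhibition.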

For assay [17], the target named is Cytochrome P450 2D6 (Homo sapiens) (UniProt P10635). Briefly: qHTS Assay for Inhibitors and Substrates of Cytochrome P450 2D6 (AID 891). Further: potency means the concentration at half of the fitted maximal effect; nearly all actives have a fitted effect of over 60% in size. Conditions: recombinant CYP2D6, luciferin-ME EGE luminescence; series mostly up to 57.1 µM. In outline:
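Human CYP2D6 (5 nM) with 30 uM Luciferin-ME EGE (at Km) in 100 mM KPO4, compound preincubated 10 min, then NADPH regeneration system for 60 min at room temperature. Luciferin read by luminescence; normalized to 1.43 uM quinidine.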

Assay [18] is described as follows: AP1 Signaling Pathway (AID 357; active means well fitted curve in either direction with a large enough effect, not every such curve was filed as active; further: on the % scale 0 is the no-effect control and ±100 the full control effect). The note with it: ME-180 AP-1-bla reporter, EGF-induced, beta-lactamase ratio, 5 h; at 7.69 µM (top of the series) unless noted. In outline: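 Modulation of EGF-driven AP-1 transcription was assessed with a beta-lactamase reporter in ME-180 cells. Compound and EC50 EGF were co-incubated 5 hours at 37 °C before 2.5-hour CCF4 loading at room temperature and dual-emission reading.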

Assay [19] is described as follows: qHTS Assay for Identification of Small Molecule Agonists for Hypoxia Response Element Signaling Pathway (AID 914; active means well fitted activation curve with a large enough effect in the signal ratio, with a control signal flat, not every such curve was filed as active; the % refers to the signal ratio; further: % of control where 0% means no effect). Conditions: ME-180 (cervical carcinoma) HRE-bla reporter, beta-lactamase ratio, CoCl2, 17 h; activation: stronger effect = higher value. In outline:
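Cells were plated overnight, pin-dosed with compound in a titration series, co-stimulated with EC50 CoCl2 and incubated 17 hours at 37 degrees Celsius. CCF4 substrate was then loaded, and AC50 values came from the 460nm/530nm ratio.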

The mark [20] stands for this setting: measured here: cell count channel max response.
Where [21] appears, read: measured here: lipid channel max response.

Inconclusive results are not listed. The source made the active and inactive calls. Unless noted, the call rests on the fitted dose curve; in most records, active means well fitted curve in the direction sought with a large enough effect; inconclusive means small, poorly fitted or top-dose-only effect, or another doubt; inactive means no such curve, though single readings can be large; an effect the other way counts as inactive or inconclusive.

Chain of Cytochrome P450 3A4 (Homo sapiens) (P08684 whole entry, looked up): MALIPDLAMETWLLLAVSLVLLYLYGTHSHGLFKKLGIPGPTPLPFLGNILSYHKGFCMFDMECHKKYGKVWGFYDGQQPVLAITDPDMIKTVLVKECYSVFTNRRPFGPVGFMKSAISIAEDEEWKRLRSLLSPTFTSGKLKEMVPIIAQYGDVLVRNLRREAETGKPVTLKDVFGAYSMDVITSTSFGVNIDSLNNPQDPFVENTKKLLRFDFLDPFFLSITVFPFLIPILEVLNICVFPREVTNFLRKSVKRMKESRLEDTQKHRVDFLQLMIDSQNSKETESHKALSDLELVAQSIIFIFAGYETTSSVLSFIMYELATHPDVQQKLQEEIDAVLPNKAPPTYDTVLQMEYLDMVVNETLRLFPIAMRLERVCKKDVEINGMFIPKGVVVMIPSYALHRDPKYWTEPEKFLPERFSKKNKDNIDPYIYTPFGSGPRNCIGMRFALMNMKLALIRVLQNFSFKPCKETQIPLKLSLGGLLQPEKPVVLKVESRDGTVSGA
Chain of 3',5'-cyclic-AMP phosphodiesterase 4B (Homo sapiens) (Q07343 whole entry, looked up): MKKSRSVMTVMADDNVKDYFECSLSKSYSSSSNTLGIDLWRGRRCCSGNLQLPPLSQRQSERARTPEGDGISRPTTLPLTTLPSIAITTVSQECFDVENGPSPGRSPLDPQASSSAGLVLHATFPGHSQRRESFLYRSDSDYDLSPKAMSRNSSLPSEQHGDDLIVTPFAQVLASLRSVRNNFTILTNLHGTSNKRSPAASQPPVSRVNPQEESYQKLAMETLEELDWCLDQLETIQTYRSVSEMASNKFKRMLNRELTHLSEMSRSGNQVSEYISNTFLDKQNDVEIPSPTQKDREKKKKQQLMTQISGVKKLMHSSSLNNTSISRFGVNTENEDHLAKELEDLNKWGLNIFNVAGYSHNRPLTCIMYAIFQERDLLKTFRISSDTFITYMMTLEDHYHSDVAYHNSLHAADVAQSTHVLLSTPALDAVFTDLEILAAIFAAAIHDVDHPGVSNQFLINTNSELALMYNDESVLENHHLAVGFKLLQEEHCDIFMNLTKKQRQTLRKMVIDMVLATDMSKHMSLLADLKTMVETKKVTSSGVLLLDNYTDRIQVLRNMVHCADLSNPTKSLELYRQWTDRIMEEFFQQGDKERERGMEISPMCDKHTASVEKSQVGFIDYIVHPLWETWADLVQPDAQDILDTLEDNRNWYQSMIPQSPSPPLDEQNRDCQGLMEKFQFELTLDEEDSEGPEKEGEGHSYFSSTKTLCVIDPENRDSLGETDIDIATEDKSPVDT
Chain of Lysosomal acid glucosylceramidase (Homo sapiens) (P04062 whole entry, looked up): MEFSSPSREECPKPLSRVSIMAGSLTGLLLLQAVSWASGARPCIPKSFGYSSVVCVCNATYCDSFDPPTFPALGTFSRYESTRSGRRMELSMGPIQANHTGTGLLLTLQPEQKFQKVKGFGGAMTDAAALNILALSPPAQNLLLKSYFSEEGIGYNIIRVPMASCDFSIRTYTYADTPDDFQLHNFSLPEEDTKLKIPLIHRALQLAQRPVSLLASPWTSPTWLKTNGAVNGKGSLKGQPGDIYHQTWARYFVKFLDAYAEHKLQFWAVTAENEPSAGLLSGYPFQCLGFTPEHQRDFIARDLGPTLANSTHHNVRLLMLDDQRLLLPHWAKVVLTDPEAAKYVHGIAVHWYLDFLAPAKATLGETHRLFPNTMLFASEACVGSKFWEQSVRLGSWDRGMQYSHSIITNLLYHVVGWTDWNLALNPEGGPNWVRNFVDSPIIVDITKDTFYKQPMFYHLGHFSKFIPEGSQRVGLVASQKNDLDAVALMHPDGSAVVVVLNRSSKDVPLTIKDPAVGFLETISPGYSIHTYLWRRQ
Chain of Cytochrome P450 1A2 (Homo sapiens) (P05177 whole entry, looked up): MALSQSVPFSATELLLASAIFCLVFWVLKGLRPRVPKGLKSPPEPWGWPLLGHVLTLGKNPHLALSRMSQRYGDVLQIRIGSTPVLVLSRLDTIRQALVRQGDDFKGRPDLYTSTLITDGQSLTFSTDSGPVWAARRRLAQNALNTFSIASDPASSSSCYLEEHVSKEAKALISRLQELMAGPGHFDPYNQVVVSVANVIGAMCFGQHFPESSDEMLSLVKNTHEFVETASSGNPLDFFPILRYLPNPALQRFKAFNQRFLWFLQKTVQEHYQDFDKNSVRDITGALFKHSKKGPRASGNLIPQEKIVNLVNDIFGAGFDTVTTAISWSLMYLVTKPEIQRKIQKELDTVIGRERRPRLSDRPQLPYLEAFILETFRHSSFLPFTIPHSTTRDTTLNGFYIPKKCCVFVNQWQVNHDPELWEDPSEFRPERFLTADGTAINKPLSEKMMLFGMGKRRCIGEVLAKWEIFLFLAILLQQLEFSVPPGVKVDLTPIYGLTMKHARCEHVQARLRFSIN
Chain of Cytochrome P450 2D6 (Homo sapiens) (P10635 whole entry, looked up): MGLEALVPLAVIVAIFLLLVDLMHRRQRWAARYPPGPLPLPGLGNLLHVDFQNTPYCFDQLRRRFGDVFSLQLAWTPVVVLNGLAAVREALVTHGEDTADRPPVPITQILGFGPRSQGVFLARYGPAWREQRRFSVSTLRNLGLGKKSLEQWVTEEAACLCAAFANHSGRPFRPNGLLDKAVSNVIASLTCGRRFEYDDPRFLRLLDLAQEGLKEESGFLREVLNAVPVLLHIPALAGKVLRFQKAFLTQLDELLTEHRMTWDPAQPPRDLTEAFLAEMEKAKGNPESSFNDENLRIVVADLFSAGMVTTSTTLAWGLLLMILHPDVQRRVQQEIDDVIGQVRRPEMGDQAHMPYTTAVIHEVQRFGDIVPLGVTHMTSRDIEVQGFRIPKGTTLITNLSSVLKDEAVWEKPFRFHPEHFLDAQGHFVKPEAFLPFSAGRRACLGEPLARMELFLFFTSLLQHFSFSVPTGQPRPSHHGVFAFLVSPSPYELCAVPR
Chain of Ubiquitin carboxyl-terminal hydrolase 1 (Homo sapiens) (O94782 whole entry, looked up): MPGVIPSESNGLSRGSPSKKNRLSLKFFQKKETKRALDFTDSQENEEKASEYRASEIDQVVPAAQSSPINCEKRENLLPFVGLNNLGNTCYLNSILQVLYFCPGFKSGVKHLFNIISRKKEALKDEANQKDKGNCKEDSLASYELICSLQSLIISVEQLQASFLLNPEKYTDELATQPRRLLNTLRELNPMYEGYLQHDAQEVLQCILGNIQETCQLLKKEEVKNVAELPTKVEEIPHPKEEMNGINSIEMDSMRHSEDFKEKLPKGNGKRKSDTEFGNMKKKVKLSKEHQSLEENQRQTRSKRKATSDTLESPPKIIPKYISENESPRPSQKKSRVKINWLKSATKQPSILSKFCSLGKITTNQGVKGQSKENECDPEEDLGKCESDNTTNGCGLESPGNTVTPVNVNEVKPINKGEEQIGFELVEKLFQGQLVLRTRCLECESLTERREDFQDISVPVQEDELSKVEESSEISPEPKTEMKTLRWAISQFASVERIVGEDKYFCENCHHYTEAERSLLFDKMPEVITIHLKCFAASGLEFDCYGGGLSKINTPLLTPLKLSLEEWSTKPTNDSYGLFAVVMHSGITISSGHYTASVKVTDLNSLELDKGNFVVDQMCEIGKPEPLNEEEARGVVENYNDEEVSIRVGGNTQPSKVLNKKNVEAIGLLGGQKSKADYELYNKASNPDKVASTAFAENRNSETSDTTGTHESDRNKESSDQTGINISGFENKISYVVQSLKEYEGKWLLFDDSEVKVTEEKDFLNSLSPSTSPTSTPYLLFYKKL

Take `COc1ccccc1CNc1ncncc1-c1ccccc1C`: the Potency in assay [1] was > 11.4 µM (inactive); in assay [2] it was 7.94 µM (active); in assay [5], > 46 µM (inactive); in assay [6] it was > 46 µM (inactive); in [10], 3.98 µM (active). Also, the activity change, negative = inhibition in assay [3] is -19.5% (inactive); in [13], 9.38% (inactive). The activity, negative = inhibition in assay [4] is 12.8% (inactive). Besides, the Potency result in assay [7], in assay [8], in [9], in assay [11] and in [14] was “inactive” each time. The compound was classed as inactive in assay [12] and in assay [15]. The max response in assay [13] (setting [20]) is -3.12%; in [13] (setting [21]), 5.51%.

On to `CS(=O)(=O)N1CCC2(CC1)CN(C(c1ccccc1)c1ccccc1)C2`, for which the Potency was > 11.4 µM (inactive) in [1], > 46 µM (inactive) in assay [6], 15.8 µM (active) in assay [9] and 2.51 µM (active) in [17]. Further, the Potency result in assay [2], in [7], in assay [8] and in [16] was “inactive” in each case. The activity change, negative = inhibition is -0.932% (inactive) in assay [3] and -2.92% (inactive) in assay [13]. Further, the activity, negative = inhibition in assay [4] is -5.62% (inactive). In addition, the results for the max response in assay [13] (setting [20]) and in [13] (setting [21]) were -5.26% and -3.93%, respectively. The outcome in assay [15] was inactive.

As for `COc1ccccc1CN1CCC2(CC1)CCN(C(=O)c1cccc(F)c1)CC2`, the Potency is > 11.4 µM (inactive) in [1] and > 46 µM (inactive) in assay [6]. Besides, the figures for the activity change, negative = inhibition in assay [18] and in assay [13] were -13% (inactive) and 2.42% (inactive), respectively. Further, the Potency result in [7] and in assay [8] was “inactive” throughout. Moreover, the activation in assay [19] was 21.3% (inactive). The values for the max response in [13] (setting [20]) and in [13] (setting [21]) were -4.91% and -3.6%, respectively. In [15], the outcome was inactive.

With `CC(C)CN1CCCC2(CCN(C(=O)c3cnccn3)CC2)C1`, the Potency was > 11.4 µM (inactive) in [1] and > 46 µM (inactive) in assay [6]. Also, the Potency entry in assay [2], in assay [7], in assay [8] and in [9] was “inactive” in each case. For the same compound, the activity, negative = inhibition in assay [4] was 7.99% (inactive). Further, the activity change, negative = inhibition in [13] is 1.42% (inactive). The max response came to 5.13% in assay [13] (setting [20]) and 9.23% in assay [13] (setting [21]). For the same compound, the result in assay [15] was inactive.

Take `COc1ccccc1CN1CCC2(CC1)CCN(S(C)(=O)=O)CC2`: the Potency in [1] was > 11.4 µM (inactive); in [6] it was > 46 µM (inactive); in [17], 0.02 µM (active). In addition, the Potency entry in assay [2], in assay [7] and in [8] was “inactive” throughout. The activity change, negative = inhibition in assay [3] is -27.6% (inactive); in assay [13], -1.09% (inactive). The activity, negative = inhibition in [4] was -4.05% (inactive). The results for the max response in assay [13] (setting [20]) and in assay [13] (setting [21]) were -18.8% and -18.2%, respectively. Moreover, the result in assay [15] was inactive.

For `FC(F)(F)c1ccccc1-c1nccc(NCc2ccccc2)n1`, the activity change, negative = inhibition in assay [18] was -1.94% (inactive); in assay [3], -3.71% (inactive); in assay [13], 6.15% (inactive). The Potency was 12.6 µM (active) in assay [2]; > 46 µM (inactive) in assay [5]; > 46 µM (inactive) in [6]; 6.31 µM (active) in assay [10]; 6.31 µM (active) in assay [14]. The activity, negative = inhibition in assay [4] is -13.7% (inactive). Also, the Potency result in assay [7], in [9] and in assay [11] was “inactive” throughout. In addition, the outcome in assay [12] and in [15] was inactive. Moreover, the max response was determined as 0.814% in assay [13] (setting [20]) and 5.46% in assay [13] (setting [21]).
